Experiment [1] is described as follows: Nuclear factor erythroid 2-related factor 2/antioxidant responsive element (Nrf2/ARE) small molecule agonists: qHTS cell viability counter screen in human keratinocytes (AID 1919968; active = well fitted curve in the direction sought with a large enough effect in the repeat runs; an effect the other way counts as inactive or inconclusive; note: nearly all actives have a fitted effect of over 55% in size; note: potency is the fitted concentration of half-maximal effect). An outline of the steps:
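Seed 1,500 KeratinoSens cells per well, then incubate 5 h at 37 C/5% CO2. Add compounds in DMSO and incubate 23 h. Add CellTiter-Fluor, wait 1 h and read fluorescence.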
(qHTS replaces the single test concentration by a dilution series.)

The target in experiment [2] is Gonadotropin-releasing hormone receptor (Homo sapiens) (UniProt P30968). In words: Human gonadotropin-releasing hormone receptor (GnRHR) small molecule agonists, calcium flux assay in GnRHR-HEK293 cells (AID 1920063). Note: nearly all actives have a fitted effect of over 35% in size. Note: potency is the fitted concentration of half-maximal effect. Put shortly: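 Cells: HEK293 stably expressing human GnRHR. Steps: overnight (18 h) culture, 1 h calcium dye loading at 37 C, compound addition, kinetic fluorescence read at 480/540 nm. Each compound tested at 15 concentrations in triplicate.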
Chain of Gonadotropin-releasing hormone receptor (Homo sapiens) (P30968 whole entry, looked up): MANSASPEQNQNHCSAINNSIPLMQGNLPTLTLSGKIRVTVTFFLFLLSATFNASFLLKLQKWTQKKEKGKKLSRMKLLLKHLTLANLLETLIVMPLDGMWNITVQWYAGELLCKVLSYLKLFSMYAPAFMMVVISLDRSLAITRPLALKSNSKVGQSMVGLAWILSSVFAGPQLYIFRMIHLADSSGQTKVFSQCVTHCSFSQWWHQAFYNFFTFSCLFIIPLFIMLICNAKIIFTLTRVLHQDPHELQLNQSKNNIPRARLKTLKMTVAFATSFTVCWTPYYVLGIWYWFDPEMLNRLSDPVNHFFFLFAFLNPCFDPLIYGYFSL
Background: A change in cytosolic calcium serves as a functional read-out for many receptors and channels.

The target of experiment [3] is KiSS-1 receptor (Homo sapiens) (UniProt Q969F8). In words: Human kisspeptin (KISS1R) small molecule agonists, calcium flux assay in KISS1R-HEK293 cells (AID 1920064; active = well fitted curve in the direction sought with a large enough effect in the repeat runs; an effect the other way counts as inactive or inconclusive). An outline of the steps: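 Cells plated and incubated 18 h; dye added, 1 h at 37 C; compounds in DMSO pinned in; signal read at 480/540 nm every second for 3 min. Each compound tested at 15 concentrations in triplicate.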
Chain of KiSS-1 receptor (Homo sapiens) (Q969F8 whole entry, looked up): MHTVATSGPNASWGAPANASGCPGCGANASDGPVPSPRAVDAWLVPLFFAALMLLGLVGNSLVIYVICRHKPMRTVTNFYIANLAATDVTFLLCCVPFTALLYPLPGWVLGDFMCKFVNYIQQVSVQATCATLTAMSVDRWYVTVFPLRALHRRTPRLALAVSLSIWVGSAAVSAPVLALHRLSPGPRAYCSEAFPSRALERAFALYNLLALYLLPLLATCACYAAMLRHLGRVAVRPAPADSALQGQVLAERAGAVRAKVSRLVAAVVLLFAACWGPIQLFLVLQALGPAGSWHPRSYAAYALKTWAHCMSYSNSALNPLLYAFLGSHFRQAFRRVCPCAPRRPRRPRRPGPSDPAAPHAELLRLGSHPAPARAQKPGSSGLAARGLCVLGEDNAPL

Experiment [4] in a line: G protein-coupled receptor (GPCR) small molecule agonists, calcium flux assay: HEK293 wild type cell line counter screen (AID 1920065). Put shortly:
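Counter-screen of the Tox21 10K library for non-specific calcium release: dye-loaded cells received compounds in DMSO and were monitored by kinetic fluorescence (480/540 nm, 3 min). Fifteen concentrations, run in triplicate.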

Experiment [5] is described as follows: p53 small molecule agonists, cell-based qHTS assay with human liver microsomes (AID 1963577). An outline of the steps:
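p53RE-bla reporter cells were pre-incubated 5 h at 37 C, then treated with compounds plus human liver microsomes (0.5 mg/mL final) and NADPH (0.5 mg/mL final) for 16 h at 37 C. Beta-lactamase activity was read by LiveBLAzer fluorescence after 2 h at room temperature.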

The nature of experiment [6]: p53 small molecule agonists, cell-based qHTS assay with rat liver microsomes (AID 1963578). An outline of the steps:
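p53RE-bla cells were exposed to compounds together with rat liver microsomes (0.5 mg/mL final) and NADPH (0.5 mg/mL final) for 16 h at 37 C, then read by LiveBLAzer beta-lactamase fluorescence after 2 h at room temperature.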

Experiment [7] is described as follows: p53 small molecule agonists, cell-based qHTS assay with human liver microsomes: qHTS cell viability counter screen (AID 1963579). Note: nearly all actives have a fitted effect of over 45% in size. Note: potency is the fitted concentration of half-maximal effect. Put shortly:
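p53RE-bla cells (4,000/well) were pre-incubated 5 h at 37 C, then given compounds in DMSO plus human liver microsomes (0.5 mg/mL final) and NADPH (0.5 mg/mL final) for 16 h at 37 C. Viability was read by CellTiter-Glo luminescence.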

The nature of experiment [8]: p53 small molecule agonists, cell-based qHTS assay with rat liver microsomes: qHTS cell viability counter screen (AID 1963580). Note: nearly all actives have a fitted effect of over 45% in size. Note: potency is the fitted concentration of half-maximal effect. Put shortly: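 HCT-116 p53RE-bla, 4,000 cells/well, 5 h pre-incubation; cpd + rat liver microsomes 0.5 mg/mL + NADPH 0.5 mg/mL (final); 16 h, 37 C; CellTiter-Glo, 30 min RT; luminescence.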
Experiment [9] in a line: p53 small molecule agonists, cell-based qHTS assay: qHTS cell viability counter screen (AID 1963581). Note: nearly all actives have a fitted effect of over 45% in size. Note: potency is the fitted concentration of half-maximal effect. An outline of the steps:
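Cells: HCT-116 with p53 response element-driven beta-lactamase. Treatment: 16 h, 37 C, compounds in DMSO. Read: CellTiter-Glo luminescence after 30 min RT.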

Experiment [10] in a line: p53 small molecule agonists, cell-based qHTS assay (AID 1963582; active = well fitted activation curve with a large enough effect in the signal ratio in the repeat runs, not every such curve was filed as active; the % refers to the signal ratio). An outline of the steps:
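Quantitative HTS in p53RE-bla cells: after a 5 h settling period, compounds delivered in DMSO were left on cells for 16 h at 37 C, and reporter induction was measured as fluorescence following 2 h substrate loading.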

For experiment [11], the target named is 5-hydroxytryptamine receptor 2A (Homo sapiens) (UniProt P28223). In words: 5-hydroxytryptamine receptor 2A (HTR2A) small molecule antagonists, cell-based qHTS assay (AID 1963586). Note: nearly all actives have a fitted effect of over 45% in size. Note: potency is the fitted concentration of half-maximal effect. An outline of the steps: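 Antagonist-mode intracellular calcium assay: DOI (4 nM) added after 5 min compound pre-incubation at room temperature to dye-loaded HTR2A-CHO cells. Fluorescence followed for 3 min, sampled every second.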
Chain of 5-hydroxytryptamine receptor 2A (Homo sapiens) (P28223 whole entry, looked up): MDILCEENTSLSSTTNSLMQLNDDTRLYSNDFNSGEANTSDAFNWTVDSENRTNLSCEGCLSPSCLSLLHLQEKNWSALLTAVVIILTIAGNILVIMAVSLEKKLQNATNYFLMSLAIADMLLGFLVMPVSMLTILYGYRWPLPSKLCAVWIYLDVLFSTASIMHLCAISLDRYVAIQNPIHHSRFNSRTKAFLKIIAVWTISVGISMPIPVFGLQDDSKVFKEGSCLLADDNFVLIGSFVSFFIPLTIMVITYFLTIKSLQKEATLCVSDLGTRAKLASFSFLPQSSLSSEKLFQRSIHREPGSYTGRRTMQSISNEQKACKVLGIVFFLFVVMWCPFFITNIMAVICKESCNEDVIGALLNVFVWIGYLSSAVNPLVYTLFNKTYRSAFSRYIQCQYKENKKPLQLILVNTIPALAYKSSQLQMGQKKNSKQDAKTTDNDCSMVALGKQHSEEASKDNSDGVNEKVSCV

For experiment [12] the target is unchanged. In words: 5-hydroxytryptamine receptor 2A (HTR2A) small molecule agonists, cell-based qHTS assay (AID 1963587). Note: nearly all actives have a fitted effect of over 30% in size. An outline of the steps:
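Kinetic calcium-flux fluorescence (2 min, 1 sec intervals) after compound addition in agonist mode. HTR2A-CHO cells were cultured 18 h, then dye-loaded 1 h at 37 C.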

For experiment [13], the target named is Muscarinic acetylcholine receptor M1 (Homo sapiens) (UniProt P11229). In words: Cholinergic receptor muscarinic 1 (CHRM1) small molecule antagonists, cell-based qHTS assay (AID 1963588). Note: nearly all actives have a fitted effect of over 40% in size. Put shortly:
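CHRM1-CHO calcium-flux assay, antagonist mode. Cells were seeded 18 h, dye-loaded 1 h at 37 C and given compound for 5 min at RT, then acetylcholine was added at 50nM. FDSS fluorescence was read 3 min; 15 concentrations, three runs.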

For experiment [14] the target is unchanged. In words: Cholinergic receptor muscarinic 1 (CHRM1) small molecule agonists, cell-based qHTS assay (AID 1963589). Note: nearly all actives have a fitted effect of over 35% in size. Note: potency is the fitted concentration of half-maximal effect. Put shortly: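 Agonist-mode qHTS in CHO cells stably carrying human muscarinic M1. Intracellular calcium is tracked by fluorescence every second after compound transfer; each compound runs at 15 concentrations in three independent runs.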

A short description of experiment [15]: cAMP Responsive Elements (CRE) small molecule agonists, cell-based qHTS assay (AID 1963590). An outline of the steps: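 Agonist mode qHTS in CRE-bla HEK 293T cells: compounds dosed from DMSO for 3 h at 37 C/5% CO2, followed by LiveBLAzer B/G FRET substrate for 2 h at room temperature.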
The nature of experiment [16]: cAMP Responsive Elements (CRE) small molecule antagonists, cell-based qHTS assay (AID 1963591; active = well fitted inhibition curve with a large enough effect in the signal ratio in the repeat runs, not every such curve was filed as active; the % refers to the signal ratio). An outline of the steps: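 Antagonist mode: test compounds are co-incubated with the adenylyl cyclase activator NKH477 (0.25 uM final) on CRE-bla HEK293T cells for 3 h at 37 °C, followed by LiveBLAzer substrate loading.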
Experiment [17] deals with Beta-2 adrenergic receptor (Homo sapiens) (UniProt P07550). In words: Adrenergic beta2 receptor (ADRB2) small molecule antagonists, cell-based qHTS assay (AID 1963592). Note: nearly all actives have a fitted effect of over 50% in size. Note: potency is the fitted concentration of half-maximal effect. Put shortly:
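Cells (CHO, stable ADRB2 overexpression) incubated 18-20hr at 37C; compounds added from DMSO; agonist mix (1nM isoproterenol, 100uM IBMX, 25uM Ro-20-1724) added; 0.5hr RT; d2-cAMP and anti-cAMP-cryptate added; 1hr RT; 665/615 nm read.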

Experiment [18] has the same target. In words: Adrenergic beta2 receptor (ADRB2) small molecule agonists, cell-based qHTS assay (AID 1963593).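 Note: CHO cells stably overexpressing human ADRB2.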 Put shortly:
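CHO cells stably over-expressing ADRB2 were plated overnight at 37C, then dosed with compounds plus a stimulation mix containing 100uM IBMX and 25uM Ro-20-1724 for 0.5hr at room temperature. cAMP was measured by HTRF competition, 1hr.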

The target in experiment [19] is D(2) dopamine receptor (Homo sapiens) (UniProt P14416). In words: Dopamine D2 receptor (DRD2) small molecule agonists, cell-based qHTS assay (AID 1963594). Note: nearly all actives have a fitted effect of over 35% in size. Note: potency is the fitted concentration of half-maximal effect. An outline of the steps: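 cAMP accumulation in DRD2-HEK293 cells measured by HTRF after 1 h detection; compounds added 10 min before NKH477 (200nM […]) forskolin-analogue stimulation, 30 min at room temperature, with Ro20-1724 present at 0.1 mM final.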
Chain of D(2) dopamine receptor (Homo sapiens) (P14416 whole entry, looked up): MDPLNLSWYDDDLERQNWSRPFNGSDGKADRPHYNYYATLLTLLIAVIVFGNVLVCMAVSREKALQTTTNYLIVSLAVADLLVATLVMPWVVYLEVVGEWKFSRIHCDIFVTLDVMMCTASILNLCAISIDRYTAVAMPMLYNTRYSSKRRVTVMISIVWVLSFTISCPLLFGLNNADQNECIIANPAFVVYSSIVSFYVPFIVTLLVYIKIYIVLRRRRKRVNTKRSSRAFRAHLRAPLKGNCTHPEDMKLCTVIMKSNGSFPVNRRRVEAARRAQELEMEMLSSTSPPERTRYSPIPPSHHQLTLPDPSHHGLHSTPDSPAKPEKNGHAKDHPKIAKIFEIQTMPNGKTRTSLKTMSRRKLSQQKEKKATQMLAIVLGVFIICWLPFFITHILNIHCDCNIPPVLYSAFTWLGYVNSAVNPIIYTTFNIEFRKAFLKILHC

Experiment [20] has the same target. In words: Dopamine D2 receptor (DRD2) small molecule antagonists, cell-based qHTS assay (AID 1963595; active = well fitted inhibition curve with a large enough effect in the signal ratio in the repeat runs, with a control signal flat; the % refers to the signal ratio). An outline of the steps: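 HEK293 cells stably expressing DRD2, preincubated with 0.1 mM Ro20-1724 and compounds 10 min, were stimulated with 200 nM NKH477 plus 12 nM quinpirole for 30 min at room temperature; cAMP measured by HTRF (665/620 nm).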

Experimental findings from PubChem BioAssay (Tox21) are described below.

Where “and” joins values, the source holds several entries; their conditions need not be identical. Identical values can stand only once. Records with an inconclusive call do not appear. Some compounds were tested as several samples or in several runs, with calls that do not always agree. Calls of active or inactive are those of the source. Unless noted, calls come from the whole dose curve.

Chain of Muscarinic acetylcholine receptor M1 (Homo sapiens) (P11229 whole entry, looked up): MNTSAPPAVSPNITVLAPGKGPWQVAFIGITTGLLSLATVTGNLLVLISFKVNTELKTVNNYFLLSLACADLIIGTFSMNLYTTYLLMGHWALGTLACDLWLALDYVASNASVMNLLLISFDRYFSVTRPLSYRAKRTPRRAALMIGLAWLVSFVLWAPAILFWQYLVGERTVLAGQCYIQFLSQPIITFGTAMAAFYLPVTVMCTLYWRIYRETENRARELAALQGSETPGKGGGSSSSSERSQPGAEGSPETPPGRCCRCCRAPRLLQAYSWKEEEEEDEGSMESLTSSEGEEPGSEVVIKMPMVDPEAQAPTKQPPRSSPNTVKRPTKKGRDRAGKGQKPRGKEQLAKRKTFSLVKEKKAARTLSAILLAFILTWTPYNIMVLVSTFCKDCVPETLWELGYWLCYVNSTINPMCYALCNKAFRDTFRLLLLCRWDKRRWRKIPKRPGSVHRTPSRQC
Chain of Beta-2 adrenergic receptor (Homo sapiens) (P07550 whole entry, looked up): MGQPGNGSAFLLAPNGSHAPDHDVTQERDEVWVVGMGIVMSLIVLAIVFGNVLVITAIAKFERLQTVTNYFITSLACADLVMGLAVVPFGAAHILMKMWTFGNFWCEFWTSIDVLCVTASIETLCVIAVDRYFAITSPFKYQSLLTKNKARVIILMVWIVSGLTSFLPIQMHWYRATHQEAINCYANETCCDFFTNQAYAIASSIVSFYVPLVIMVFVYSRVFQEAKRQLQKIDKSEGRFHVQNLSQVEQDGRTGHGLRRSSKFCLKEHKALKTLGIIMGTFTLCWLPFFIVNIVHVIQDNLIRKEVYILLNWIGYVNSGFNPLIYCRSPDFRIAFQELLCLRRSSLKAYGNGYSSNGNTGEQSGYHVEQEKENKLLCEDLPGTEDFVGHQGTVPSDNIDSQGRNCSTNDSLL

As for `c1ccoc1`, the Potency result in experiment [1], in experiment [2], in [3], in experiment [4], in experiment [5] and in experiment [6] was “inactive” each time. The Potency result in [7], in experiment [8], in experiment [9], in [10], in [11] and in [12] was “inactive” throughout. For the same compound, the Potency result in experiment [13], in experiment [14], in [15], in [16], in experiment [17] and in experiment [18] was “inactive” each time. In addition, the Potency entry in [19] and in [20] was “inactive” in each case.
Turning to `CC(NC(C)(C)C)C(=O)c1cccc(Cl)c1` (stereo not given), the Potency result in experiment [1], in experiment [2], in [3], in [4], in [5] and in experiment [6] was “inactive” throughout. In addition, the Potency result in [7], in experiment [8], in experiment [10], in experiment [15], in [16] and in [17] was “inactive” each time. Also, the Potency entry in experiment [19] and in [20] was “inactive” throughout.
For `CCOP(=O)(OCC)OCC`, the Potency result in experiment [1], in [2], in experiment [3], in experiment [4], in [5] and in experiment [6] was “inactive” each time. Further, the Potency result in experiment [7], in experiment [8], in experiment [9], in experiment [10], in [11] and in experiment [12] was “inactive” each time. In addition, the Potency result in experiment [13], in experiment [15], in experiment [16], in experiment [17], in experiment [18] and in [19] was “inactive” each time. Besides, the Potency result in [20] was “inactive”.
As for `C[CH2][Hg][S]c1ccccc1C(=O)O`, the Potency in [1] was 1.22 µM (active) and 5.96 µM (active); in experiment [2] it was 38.9 µM (active); in experiment [7], 10.2 µM (active) and 11.2 µM (active); in experiment [8] it was 18.2 µM (active) and 9.98 µM (active); in experiment [9] it was 10.2 µM (active) and 11.2 µM (active); in experiment [11], 18.8 µM (active). The Potency was 54.9 µM (active) and 19 µM (active) in experiment [14]; 27.3 µM (active) and inactive in experiment [17]; 16.6 µM (active) in experiment [19]. Besides, the Potency result in [3], in experiment [4], in [5], in experiment [6], in [13] and in [20] was “inactive” each time.
As for `O=[N+]([O-])O[C@H]1CO[C@H]2[C@@H]1OC[C@H]2O[N+](=O)[O-]`, the Potency entry in experiment [1], in experiment [2], in [3], in experiment [4], in experiment [5] and in [6] was “inactive” throughout. For the same compound, the Potency entry in experiment [7], in [8], in experiment [9], in experiment [10], in [11] and in experiment [12] was “inactive” in each case. For the same compound, the Potency result in experiment [13], in experiment [14], in [15], in experiment [16], in experiment [17] and in [18] was “inactive” throughout. The Potency result in experiment [19] and in experiment [20] was “inactive” each time.
For the compound `C=CCBr`, the Potency result in [1], in experiment [2], in experiment [3], in [4], in experiment [5] and in experiment [6] was “inactive” in each case. Further, the Potency entry in experiment [7], in experiment [8], in experiment [9], in experiment [10], in experiment [11] and in [12] was “inactive” each time. Moreover, the Potency entry in experiment [13], in experiment [14], in [15], in [16], in [17] and in experiment [18] was “inactive” in each case. For the same compound, the Potency result in [19] and in experiment [20] was “inactive” throughout.
On to `CCOP(=O)(OCC)SCCSCC`, for which the Potency entry in [1], in [2], in experiment [3], in experiment [4], in experiment [7] and in experiment [8] was “inactive” in each case. Further, the Potency entry in experiment [9], in experiment [10], in experiment [11], in [12], in experiment [13] and in experiment [14] was “inactive” each time. Besides, the Potency entry in experiment [15], in experiment [16], in experiment [17], in [18] and in [19] was “inactive” in each case.
